Among all 340,000 compounds or so, about 1,000 (0.29%) were called active. Rule as the data show it: inconclusive = inhibition above about 29% without an active follow-up result; inactive = below that. These entries were drawn from the full list. Measured potencies and affinities stand elsewhere.

The term inhibition denotes the relative decrease from the control value, in per cent.

The assay deals with Genome polyprotein (Dengue virus type 2 (strain 16681-PDK53)) (UniProt P29991). In words: Dengue-2 NS5 methyltransferase inhibitors, primary screen, biochemical, confirmation dose response (AID 588689). The conditions noted are these: Dengue-2 NS5 methyltransferase capping enzyme assay, at 25 µM, stronger effect = higher value.
Where [1] appears, read: measured here: pilot screen replicate inhibition.

Chain of Genome polyprotein (Dengue virus type 2 (strain 16681-PDK53)) (P29991 whole entry, looked up): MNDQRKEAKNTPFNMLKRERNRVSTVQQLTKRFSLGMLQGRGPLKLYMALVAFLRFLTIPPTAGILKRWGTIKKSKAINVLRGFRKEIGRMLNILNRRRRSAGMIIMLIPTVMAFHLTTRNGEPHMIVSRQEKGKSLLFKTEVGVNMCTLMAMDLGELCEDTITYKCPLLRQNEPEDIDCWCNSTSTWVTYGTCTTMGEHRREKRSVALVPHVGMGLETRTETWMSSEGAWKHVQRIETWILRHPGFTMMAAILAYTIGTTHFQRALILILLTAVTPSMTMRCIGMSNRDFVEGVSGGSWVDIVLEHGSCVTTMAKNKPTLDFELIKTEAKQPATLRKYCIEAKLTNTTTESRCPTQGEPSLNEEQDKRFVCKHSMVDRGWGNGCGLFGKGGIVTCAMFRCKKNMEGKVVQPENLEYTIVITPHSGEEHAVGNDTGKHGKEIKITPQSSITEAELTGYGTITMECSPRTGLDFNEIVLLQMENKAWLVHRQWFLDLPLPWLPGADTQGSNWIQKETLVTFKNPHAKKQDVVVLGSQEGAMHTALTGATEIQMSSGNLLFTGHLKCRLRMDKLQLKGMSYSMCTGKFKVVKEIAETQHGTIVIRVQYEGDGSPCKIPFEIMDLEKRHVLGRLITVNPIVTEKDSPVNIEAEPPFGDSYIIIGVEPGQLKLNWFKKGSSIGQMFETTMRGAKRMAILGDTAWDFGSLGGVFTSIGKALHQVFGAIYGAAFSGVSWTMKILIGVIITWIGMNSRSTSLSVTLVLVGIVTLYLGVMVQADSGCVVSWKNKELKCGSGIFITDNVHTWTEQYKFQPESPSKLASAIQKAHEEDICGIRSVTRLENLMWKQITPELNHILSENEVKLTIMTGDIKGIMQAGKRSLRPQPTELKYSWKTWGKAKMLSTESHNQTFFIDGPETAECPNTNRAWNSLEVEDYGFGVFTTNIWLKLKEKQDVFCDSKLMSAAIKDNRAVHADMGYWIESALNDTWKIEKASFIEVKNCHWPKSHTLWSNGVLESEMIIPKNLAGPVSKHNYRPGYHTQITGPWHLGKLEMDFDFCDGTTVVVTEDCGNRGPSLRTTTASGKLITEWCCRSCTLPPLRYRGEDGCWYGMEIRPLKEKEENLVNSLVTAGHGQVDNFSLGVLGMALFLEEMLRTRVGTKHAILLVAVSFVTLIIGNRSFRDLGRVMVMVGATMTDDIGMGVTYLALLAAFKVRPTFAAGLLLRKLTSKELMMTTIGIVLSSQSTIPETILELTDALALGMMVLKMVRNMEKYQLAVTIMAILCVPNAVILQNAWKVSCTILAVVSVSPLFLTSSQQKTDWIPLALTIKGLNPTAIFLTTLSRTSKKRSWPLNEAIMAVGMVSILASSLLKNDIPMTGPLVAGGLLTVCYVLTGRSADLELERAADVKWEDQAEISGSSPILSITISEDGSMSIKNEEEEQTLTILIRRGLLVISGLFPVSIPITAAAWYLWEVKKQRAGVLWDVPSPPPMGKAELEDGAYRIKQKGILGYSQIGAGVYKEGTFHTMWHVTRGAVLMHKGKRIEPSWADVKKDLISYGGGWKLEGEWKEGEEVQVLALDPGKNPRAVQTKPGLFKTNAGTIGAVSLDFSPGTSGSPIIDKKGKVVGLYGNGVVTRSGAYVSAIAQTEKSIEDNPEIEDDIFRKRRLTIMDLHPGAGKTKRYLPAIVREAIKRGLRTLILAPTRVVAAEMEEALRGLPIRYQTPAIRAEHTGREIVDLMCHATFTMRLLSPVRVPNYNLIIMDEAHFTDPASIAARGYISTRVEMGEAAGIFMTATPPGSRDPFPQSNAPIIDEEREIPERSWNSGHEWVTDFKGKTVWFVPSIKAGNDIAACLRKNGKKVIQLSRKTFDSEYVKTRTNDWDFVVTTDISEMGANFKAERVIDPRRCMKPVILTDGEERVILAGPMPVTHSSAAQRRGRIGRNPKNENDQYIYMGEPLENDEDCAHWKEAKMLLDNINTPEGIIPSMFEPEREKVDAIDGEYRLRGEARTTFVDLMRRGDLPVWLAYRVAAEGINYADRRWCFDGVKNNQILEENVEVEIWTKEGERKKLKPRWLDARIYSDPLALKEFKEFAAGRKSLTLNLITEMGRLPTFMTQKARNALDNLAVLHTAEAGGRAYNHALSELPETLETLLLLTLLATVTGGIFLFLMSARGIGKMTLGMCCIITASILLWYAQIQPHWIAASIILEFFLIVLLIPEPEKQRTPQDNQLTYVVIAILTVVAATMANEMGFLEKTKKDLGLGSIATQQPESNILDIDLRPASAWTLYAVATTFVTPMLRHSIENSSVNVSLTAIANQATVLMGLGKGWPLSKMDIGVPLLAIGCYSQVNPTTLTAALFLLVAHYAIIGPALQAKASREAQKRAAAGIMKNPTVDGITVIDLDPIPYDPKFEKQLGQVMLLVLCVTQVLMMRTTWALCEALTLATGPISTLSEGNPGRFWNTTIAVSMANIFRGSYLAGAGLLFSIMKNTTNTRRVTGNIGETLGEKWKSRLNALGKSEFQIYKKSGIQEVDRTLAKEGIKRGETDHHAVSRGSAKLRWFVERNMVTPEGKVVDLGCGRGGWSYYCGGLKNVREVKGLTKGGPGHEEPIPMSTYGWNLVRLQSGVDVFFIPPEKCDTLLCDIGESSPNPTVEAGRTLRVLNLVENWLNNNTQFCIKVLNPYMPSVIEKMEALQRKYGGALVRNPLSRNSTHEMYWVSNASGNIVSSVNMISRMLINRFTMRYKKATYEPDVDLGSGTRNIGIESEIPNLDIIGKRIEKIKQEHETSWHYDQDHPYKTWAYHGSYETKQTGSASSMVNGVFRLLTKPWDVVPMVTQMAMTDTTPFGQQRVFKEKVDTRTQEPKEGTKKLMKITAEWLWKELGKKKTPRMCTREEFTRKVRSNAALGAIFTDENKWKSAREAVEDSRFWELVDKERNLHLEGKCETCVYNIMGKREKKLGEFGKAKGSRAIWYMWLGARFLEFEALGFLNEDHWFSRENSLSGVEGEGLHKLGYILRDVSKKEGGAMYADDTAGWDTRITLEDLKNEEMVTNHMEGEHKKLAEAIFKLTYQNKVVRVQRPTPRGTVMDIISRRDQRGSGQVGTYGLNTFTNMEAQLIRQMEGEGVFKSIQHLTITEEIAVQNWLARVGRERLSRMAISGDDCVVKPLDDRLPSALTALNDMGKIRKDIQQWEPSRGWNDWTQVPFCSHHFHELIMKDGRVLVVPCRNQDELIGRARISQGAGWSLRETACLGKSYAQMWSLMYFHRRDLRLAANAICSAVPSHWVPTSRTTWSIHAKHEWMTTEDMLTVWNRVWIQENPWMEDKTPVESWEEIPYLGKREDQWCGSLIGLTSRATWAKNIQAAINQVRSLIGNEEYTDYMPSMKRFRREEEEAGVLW

For `Cc1nnc(NC(=O)c2ccc3c(c2)OCO3)s1`, the inhibition was 8.19% (inactive).
Regarding `Cc1noc(C)c1CSCC(=O)Nc1nc2ccc(S(C)(=O)=O)cc2s1`, the inhibition was -2.95% (inactive).
As for `N#CCC(=O)N/N=C/c1ccc(OS(=O)(=O)c2ccccc2)cc1`, the inhibition is -3.76% (inactive). In addition, under setting [1], the inhibition was -2.42%.
In the case of `COC(=O)Cn1c(CCS(=O)(=O)c2ccc(Cl)cc2)nc2ccccc21`, the inhibition was -5.46% (inactive).
The same measure, in the same setting: as for `Cc1ccc(-c2cnc3ccccc3n2)cc1C`, the figure is -6.51% (inactive); as for `O=C(Nc1ccc2c(c1)OCO2)c1n[nH]c(=O)c2ccccc12`, 11.1% (inactive); as for `CSCCC(NC(=O)C1CC1)c1nc2ccccc2[nH]1` (configuration not stated), -5.48% (inactive).
Still for that read-out and setting: the result for `C[C@H](NC(=O)c1nc[nH]c1C(=O)N1CCN(C(=O)OC(C)(C)C)CC1)C(=O)OCc1ccccc1` reads -2.48% (inactive).
On to `O=C(Nc1ccc(C(F)(F)F)cc1)c1csc(-c2ccncc2)n1`, for which the inhibition was -2.96% (inactive).
With `CSc1nsc(SC)c1NC(=O)N1CCCC1`, the inhibition was -1.61% (inactive).
Take `O=C(O)c1cc(-c2ccc(/C=C3\NC(=O)N(c4ccc(Cl)cc4)C3=O)o2)ccc1Cl`: the inhibition was 13.8% (inactive).
Regarding `O=C(O)c1cc(-c2ccc(/C=C3\NC(=O)N(c4ccccc4)C3=O)o2)ccc1Cl`, the inhibition was 3.09% (inactive).
Same read-out and setting: as for `Cc1ccc(N2NC(=O)/C(=C/c3ccc(-c4ccc(Cl)c(C(=O)O)c4)o3)C2=O)cc1`, the figure is 15.4% (inactive); as for `C#CCN1C(=O)S/C(=C\c2ccc(-c3ccc(Cl)c(C(=O)O)c3)o2)C1=O`, 2.31% (inactive); as for `Cc1cn([C@H]2C[C@H](O)[C@@H](CNC(=O)CNC(=O)CN)O2)c(=O)[nH]c1=O`, 2.27% (inactive).
On the same count and under the same terms, the result for `CCOc1ccc2nc(N/C(N)=N/S(=O)(=O)c3ccc(C)cc3)nc(C)c2c1` reads -2.74% (inactive); that for `Cc1ccc(NC(=O)CC(=O)c2ccccc2)cc1C`, -1.66% (inactive).
Take `C[C@H](NC(=O)c1ccccc1Cl)C(=O)OC(C(=O)Nc1cc(C(F)(F)F)ccc1Cl)c1ccccc1` (some centres not stated): the inhibition is 6.11% (inactive).
For the molecule `Oc1ccccc1N=N/C(=N/Nc1ccccc1O)c1ccccc1`, the inhibition is 6.32% (inactive).
With `O=C(O)c1cc(S(=O)(=O)Nc2ccccc2C(=O)O)ccc1O`, the inhibition is 24.8% (inactive).
Regarding `CC(=O)Nc1ccc(N2CCCCC2)c(C(=O)Nc2cccc(C)c2)c1`, the inhibition is 1.3% (inactive).
The same measure, in the same setting: as for `Cc1cccc(NC(=O)c2cc(NC(=O)C3CCCCC3C(=O)O)ccc2N2CCOCC2)c1` (configuration not stated), the figure is 3.25% (inactive).
The same measure, in the same setting: the result for `Cc1cnc(C(=O)OCc2nc3ccsc3c(=O)[nH]2)cn1` reads -4.41% (inactive).
Same read-out and setting: the result for `Cc1ncc(CN2CCCC(C(=O)Nc3ccc(-c4ccco4)cc3)C2)cn1` (configuration not stated) reads -25.6% (inactive).
Regarding `O=C1C(=O)c2ccc(-c3ccccc3)cc2-c2ccccc21`, the inhibition is -10.1% (inactive). Further, the inhibition under setting [1] stood at 8.18%.
On to `O=C1C(=C(O)c2ccccc2)C(=O)c2ccccc21`, for which the inhibition was 12.9% (inactive).
`COc1ccccc1-n1cc(-c2ccccc2)c2c(=S)nc[nH]c21`: the inhibition is 7.35% (inactive).
On to `COc1ccc(NC(=O)CCCc2ccccc2)cc1OC`, for which the inhibition was -7.95% (inactive).
On the same count and under the same terms, as for `CC(=O)NC(CC(=O)OCC(=O)c1ccc(NC(=O)CC(C)C)cc1)c1ccccc1` (configuration not stated), the figure is -7.74% (inactive); as for `O=C1C(Cl)=C(NCCCO)C(=O)c2ccccc21`, -6.93% (inactive); as for `Cc1ccc(NC2=C(Cl)C(=O)c3ccccc3C2=O)cc1`, -0.64% (inactive).
For the molecule `O=C(O)c1cccc(NC2=C(n3nnc4ccccc43)C(=O)c3ccccc3C2=O)c1`, the inhibition was 0.29% (inactive).
On the same count and under the same terms, as for `O=C(O)c1cccc(NC2=C(N3CCOCC3)C(=O)c3ccccc3C2=O)c1`, the figure is 15% (inactive).
Still for that read-out and setting: the result for `O=C1C(Cl)=C(Nc2ccc(O)cc2)C(=O)c2ccccc21` reads 27.1% (inactive).
On to `O=C1C(Cl)=C(Nc2ccccc2)C(=O)c2ccccc21`, for which the inhibition was 5.85% (inactive).
The same measure, in the same setting: the result for `CCNC1=C(Cl)C(=O)c2ccccc2C1=O` reads 6.43% (inactive).
Regarding `O=S(=O)(Nc1ccc2cn[nH]c2c1)c1ccc(Cl)cc1`, the inhibition was -2.71% (inactive).
The same measure, in the same setting: as for `CCOC(=O)CSc1nnc(-c2cccs2)n1-c1ccccc1`, the figure is -7.23% (inactive).
Same read-out and setting: as for `COc1ccc(C)cc1NC(=O)NNC(=O)c1ccoc1C`, the figure is 5.8% (inactive); as for `COc1cccc(NC(=O)CN2CCC(NC(=O)c3ccccc3C)CC2)c1`, -2.2% (inactive).
Still for that read-out and setting: as for `Cc1cccc(NC2=C(NCCO)C(=O)c3ccccc3C2=O)c1`, the figure is 1.45% (inactive); as for `Cc1ccc(NC2=C(NC(=O)c3ccccc3)C(=O)c3ccccc3C2=O)cc1Cl`, 26.9% (inactive).
In the case of `C=CCOc1ccc(/C=C/C(=O)OCC(=O)NCCCc2ccccc2)cc1`, the inhibition is 0% (inactive).
Take `Cn1c(NC(=O)c2ccc(C(C)(C)C)cc2)cc(=O)n(C)c1=O`: the inhibition is 2.78% (inactive).
Still for that read-out and setting: the result for `O=C(c1cccnc1)N1CCN(CCCc2ccccc2)CC1` reads -7.9% (inactive); that for `COc1ccc(/C=C2/SC(=S)N(CCC(=O)O)C2=O)cc1`, 4.79% (inactive).
`COc1cccc(/C=C2\SC(=S)N(CCC(=O)Nc3ccc(O)cc3)C2=O)c1`: the inhibition is 3.49% (inactive).
Same read-out and setting: as for `Cc1ccc(NC(=O)COc2cccc(/C=C3\SC(=S)N(CCC(=O)O)C3=O)c2)cc1Cl`, the figure is 0.88% (inactive); as for `O=C(O)CCN1C(=O)/C(=C\c2cccc(OCc3ccccc3)c2)SC1=S`, 40.6% (inactive); as for `O=C(COC(=O)c1cc(S(=O)(=O)N2CCOCC2)ccc1F)NCc1ccc2c(c1)OCO2`, -7.39% (inactive).
As to `C/C(CCc1ccccc1)=N/NC(=O)C(=O)NC(C)c1ccccc1` (configuration not stated), the inhibition is -9.31% (inactive).
The same measure, in the same setting: as for `O=C(c1cnn(-c2ccccc2)c1)c1ccccc1O`, the figure is 4.45% (inactive).
Take `CCc1cc(C(=O)Cc2cnn(-c3ccccc3)c2)c(O)cc1O`: the inhibition is 5.45% (inactive). Under setting [1], the inhibition was -6.54%.
As for `O=C(Cc1ccc(Br)cc1)Nc1nc2ccccc2[nH]1`, the inhibition is 3.24% (inactive).
The same measure, in the same setting: the result for `COc1cccc(C(=O)N/N=C/c2ccc(OC)c(COc3ccccc3C(N)=O)c2)c1` reads 3.25% (inactive).
Take `C=CCn1c(SCC(=O)NC(=O)NCCC)nnc1C1CCCCC1`: the inhibition was 3.46% (inactive).
As to `O=C1c2ccccc2CCC12OC2c1ccc([N+](=O)[O-])cc1` (configuration not stated), the inhibition was -3.43% (inactive).
On the same count and under the same terms, the result for `CCOc1ccc(C(=O)CSc2nnc(C3CC3)n2C)cc1` reads -4.8% (inactive); that for `CCSc1nc2cc(OC)c(OC)cc2c(=O)n1CC`, 2.71% (inactive); that for `CCn1c(SCC(N)=O)nnc1-c1ccc(OC)c(OC)c1`, -2.41% (inactive).
`COc1cccc(C(c2c(O)nc(SC)n(C)c2=O)c2c(O)nc(SC)n(C)c2=O)c1`: the inhibition is 16.2% (inactive). Also, the inhibition under setting [1] is -1.21%.
For the molecule `CCOc1ccc(-c2cn(-c3ccc(OC)cc3)c(SC)n2)cc1`, the inhibition is -2.59% (inactive).
Still for that read-out and setting: the result for `COc1ccc(C(c2c(O)nc(SC)n(C)c2=O)c2c(O)nc(SC)n(C)c2=O)cc1O` reads -4.46% (inactive).

Values taken from PubChem BioAssay AID588689 (Southern Research Specialized Biocontainment Screening …, 2011).
